PubChem BioAssay AID1159580 (chemical genetic matrix, 2015)
The campaign covered roughly 5,500 compounds. About 2,000 (36%) were called active. Roughly 18% stayed inconclusive and do not appear here. No stated cut-off is given here; in the data, active means normalized growth mostly below about 0.91 (no sharp cut-off); inconclusive means no clear call, values can overlap the other calls; inactive means mostly above about 0.92. The list shows a part of the results.

Assay: chemical genetic growth profiling, strain panel (AID 1159580);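 further: tested at 20 µM; growth read once vehicle control cultures reached saturation at 30 °C; 1 = growth at the plate median or of vehicle wells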
Settings: growth OD

Measured: normalized growth

CN(C)CCOC(=O)C(c1ccccc1)C1(O)CCCC1 (centres undefined)
inactive: S. cerevisiae deletion strains, locus YJR075W, strain HOC1, stronger effect = lower value 1.01 | S. cerevisiae deletion strains, locus YKL009W, strain mrt4, stronger effect = lower value 1.02 | S. cerevisiae deletion strains, locus YKL068W, stronger effect = lower value 1.01 | S. cerevisiae deletion strains, locus YKL085W, strain MDH1 (second series), stronger effect = lower value 1.04 | S. cerevisiae deletion strains, locus YKL085W, strain MDH1, stronger effect = lower value 1.04 | S. cerevisiae deletion strains, locus YKL160W, strain elf1, stronger effect = lower value 0.988 | S. cerevisiae deletion strains, locus YKR001C, strain vps1, stronger effect = lower value 1.03 | S. cerevisiae deletion strains, locus YKR026C, strain gcn3, stronger effect = lower value 0.973 | S. cerevisiae deletion strains, locus YKR091W, strain srl3, stronger effect = lower value 0.982 | S. cerevisiae deletion strains, locus YLL001W, strain dnm1, stronger effect = lower value 0.957 | S. cerevisiae deletion strains, locus YLL026W, stronger effect = lower value 0.985 | S. cerevisiae deletion strains, locus YLL041C, strain sdh2, stronger effect = lower value 0.99 | S. cerevisiae deletion strains, locus YLR027C, strain aat2, stronger effect = lower value 0.985 | S. cerevisiae deletion strains, locus YLR039C, strain RIC1, stronger effect = lower value 1.04 | S. cerevisiae deletion strains, locus YLR058C, strain SHM2, stronger effect = lower value 1.01 | S. cerevisiae deletion strains, locus YLR102C, strain apc9, stronger effect = lower value 1 | S. cerevisiae deletion strains, locus YLR113W, strain HOG1, stronger effect = lower value 1.01 | S. cerevisiae deletion strains, locus YLR221C, strain rsa3, stronger effect = lower value 1.03 | S. cerevisiae deletion strains, locus YLR258W, strain gsy2, stronger effect = lower value 1.01 | S. cerevisiae deletion strains, locus YLR262C, strain YPT6 (second series), stronger effect = lower value 0.995 | S. cerevisiae deletion strains, locus YLR262C, strain YPT6, stronger effect = lower value 1.05 | S. cerevisiae deletion strains, locus YLR268W, strain sec22, stronger effect = lower value 1.01 | S. cerevisiae deletion strains, locus YLR320W, strain mms22, stronger effect = lower value 1.02 | S. cerevisiae deletion strains, locus YLR330W, strain CHS5, stronger effect = lower value 1 | S. cerevisiae deletion strains, locus YLR342W, strain FKS1 (second series), stronger effect = lower value 0.999 | S. cerevisiae deletion strains, locus YLR342W, strain FKS1, stronger effect = lower value 0.958 | S. cerevisiae deletion strains, locus YLR357W, strain rsc2, stronger effect = lower value 0.962 | S. cerevisiae deletion strains, locus YLR370C, strain arc18, stronger effect = lower value 0.995 | S. cerevisiae deletion strains, locus YLR371W, strain rom2, stronger effect = lower value 1.01 | S. cerevisiae deletion strains, locus YLR384C, strain iki3, stronger effect = lower value 0.985 | S. cerevisiae deletion strains, locus YLR418C, strain cdc73, stronger effect = lower value 1.05 | S. cerevisiae deletion strains, locus YML016C, strain PPZ1, stronger effect = lower value 1 | S. cerevisiae deletion strains, locus YML032C, strain rad52, stronger effect = lower value 1 | S. cerevisiae deletion strains, locus YML120C, strain ndi1, stronger effect = lower value 0.988 | S. cerevisiae deletion strains, locus YML124C, strain tub3, stronger effect = lower value 1.01 | S. cerevisiae deletion strains, locus YMR058W, strain fet3, stronger effect = lower value 0.991 | S. cerevisiae deletion strains, locus YMR078C, strain ctf18, stronger effect = lower value 1.03 | S. cerevisiae deletion strains, locus YMR125W, strain sto1, stronger effect = lower value 0.989 | S. cerevisiae deletion strains, locus YMR129W, stronger effect = lower value 0.986 | S. cerevisiae deletion strains, locus YMR205C, strain PFK2, stronger effect = lower value 0.993 | S. cerevisiae deletion strains, locus YMR223W, strain ubp8, stronger effect = lower value 1.02 | S. cerevisiae deletion strains, locus YMR231W, strain pep5, stronger effect = lower value 0.975 | S. cerevisiae deletion strains, locus YMR307W, strain GAS1, stronger effect = lower value 1.06 | S. cerevisiae deletion strains, locus YNL067W, strain RPL9B, stronger effect = lower value 1.02 | S. cerevisiae deletion strains, locus YNL071W, strain lat1, stronger effect = lower value 1.01 | S. cerevisiae deletion strains, locus YNL153C, strain GIM3, stronger effect = lower value 1.01 | S. cerevisiae deletion strains, locus YNL183C, strain NPR1, stronger effect = lower value 0.944 | S. cerevisiae deletion strains, locus YNL209W, strain ssb2, stronger effect = lower value 1.02 | S. cerevisiae deletion strains, locus YNL233W, strain BNI4, stronger effect = lower value 1.01 | S. cerevisiae deletion strains, locus YNL248C, strain rpa49, stronger effect = lower value 1.03 | S. cerevisiae deletion strains, locus YNL250W, strain rad50, stronger effect = lower value 1.01 | S. cerevisiae deletion strains, locus YNL271C, strain bni1, stronger effect = lower value 1.02 | S. cerevisiae deletion strains, locus YNL298W, strain CLA4, stronger effect = lower value 1.03 | S. cerevisiae deletion strains, locus YNL307C, strain MCK1, stronger effect = lower value 1.02 | S. cerevisiae deletion strains, locus YNL322C, strain KRE1 (second series), stronger effect = lower value 0.985 | S. cerevisiae deletion strains, locus YNL322C, strain KRE1, stronger effect = lower value 0.982 | S. cerevisiae deletion strains, locus YNR049C, strain mso1, stronger effect = lower value 0.987 | S. cerevisiae deletion strains, locus YNR052C, strain pop2, stronger effect = lower value 1.01 | S. cerevisiae deletion strains, locus YOL006C, strain TOP1, stronger effect = lower value 1.04 | S. cerevisiae deletion strains, locus YOL012C, strain htz1 1.15 | S. cerevisiae deletion strains, locus YOL147C, strain pex11, stronger effect = lower value 1.01 | S. cerevisiae deletion strains, locus YOR001W, strain rrp6, stronger effect = lower value 0.97 | S. cerevisiae deletion strains, locus YOR061W, strain CKA2, stronger effect = lower value 1.01 | S. cerevisiae deletion strains, locus YOR069W, strain VPS5, stronger effect = lower value 1.01 | S. cerevisiae deletion strains, locus YOR070C, strain gyp1, stronger effect = lower value 0.997 | S. cerevisiae deletion strains, locus YOR080W, strain dia2, stronger effect = lower value 0.981 | S. cerevisiae deletion strains, locus YOR083W, strain WHI5, stronger effect = lower value 0.952 | S. cerevisiae deletion strains, locus YOR106W, strain vam3, stronger effect = lower value 0.993 | S. cerevisiae deletion strains, locus YOR136W, strain idh2, stronger effect = lower value 1.02 | S. cerevisiae deletion strains, locus YOR144C, strain elg1, stronger effect = lower value 1.01 | S. cerevisiae deletion strains, locus YOR184W, strain ser1, stronger effect = lower value 1.02 | S. cerevisiae deletion strains, locus YOR231W, strain MKK1, stronger effect = lower value 0.997 | S. cerevisiae deletion strains, locus YOR265W, strain rbl2, stronger effect = lower value 0.998 | S. cerevisiae deletion strains, locus YOR270C, strain vph1, stronger effect = lower value 0.957 | S. cerevisiae deletion strains, locus YOR290C, strain snf2, stronger effect = lower value 1.02 | S. cerevisiae deletion strains, locus YOR316C, strain cot1, stronger effect = lower value 1.02 | S. cerevisiae deletion strains, locus YPL051W, strain arl3, stronger effect = lower value 1.02 | S. cerevisiae deletion strains, locus YPL055C, strain LGE1, stronger effect = lower value 1.01 | S. cerevisiae deletion strains, locus YPL078C, strain atp4, stronger effect = lower value 0.961 | S. cerevisiae deletion strains, locus YPL106C, strain sse1, stronger effect = lower value 1.01 | S. cerevisiae deletion strains, locus YPL240C, strain hsp82, stronger effect = lower value 1.01 | S. cerevisiae deletion strains, locus YPL241C, strain CIN2, stronger effect = lower value 0.988 | S. cerevisiae deletion strains, locus YPL256C, strain CLN2, stronger effect = lower value 0.984 | S. cerevisiae deletion strains, locus YPR119W, strain clb2, stronger effect = lower value 1.01 | S. cerevisiae deletion strains, locus YPR141C, strain kar3, stronger effect = lower value 1.03 | S. cerevisiae deletion strains, locus YPR163C, strain tif3, stronger effect = lower value 1.02 | S. cerevisiae deletion strains, locus YPR167C, strain met16, stronger effect = lower value 1.01 | S. cerevisiae deletion strains, strain wtn01, stronger effect = lower value 1.01 | S. cerevisiae strains, strain wild type, stronger effect = lower value 1
